Compound activity as filed in PubChem.
Shown are actives, neighbours in structure and some others; about 2.2% of the full set was active somewhere.
LYP inh 2 – LYP (human) phosphatase inhibition. recombinant LYP catalytic domain, DiFMUP fluorescence. inhibition, % at 2 µM. hit rate 0.21% among 96,000;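 active means inhibition at 2 µM at or above a set limit, the screen mean plus 3 SD, cut at about 24% in these data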;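 further: 0% = DMSO with enzyme and 100% = enzyme fully blocked by orthovanadate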
PLAP activator – human PLAP activation; P05187; purified PLAP enzyme, luminescent substrate read-out; hits give high values; activation fold at 20 µM; hit rate 1.2% among 96,000; AID 696; in the data active means activation fold above about 2
Target sequence (P05187 whole entry, looked up): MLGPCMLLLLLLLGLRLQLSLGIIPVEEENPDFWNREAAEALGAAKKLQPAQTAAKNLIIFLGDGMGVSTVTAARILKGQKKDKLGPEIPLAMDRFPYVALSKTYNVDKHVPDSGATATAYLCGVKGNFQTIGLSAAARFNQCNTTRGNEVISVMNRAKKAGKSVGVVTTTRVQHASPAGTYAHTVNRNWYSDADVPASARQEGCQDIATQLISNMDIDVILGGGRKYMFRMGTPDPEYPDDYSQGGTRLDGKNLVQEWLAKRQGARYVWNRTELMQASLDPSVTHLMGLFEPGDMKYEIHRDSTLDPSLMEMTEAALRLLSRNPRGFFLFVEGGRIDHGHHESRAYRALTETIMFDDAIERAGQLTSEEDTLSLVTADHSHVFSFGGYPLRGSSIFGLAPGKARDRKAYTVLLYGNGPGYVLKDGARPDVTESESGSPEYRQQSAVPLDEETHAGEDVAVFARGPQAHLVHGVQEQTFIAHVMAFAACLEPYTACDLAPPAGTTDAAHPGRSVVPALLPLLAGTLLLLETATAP
MRP-1 activ – activators of MRP-1 | H69AR cells + doxorubicin, viability rescue, CellTiter-Glo | viability increase, % at 10 µM | hit rate 0.61% among 140,000;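 active means viability gain under doxorubicin at or above a set limit, the compound median plus 3 SD, cut at about 4.7% in these data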;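 further: MRP-1 overexpressing cells given doxorubicin 25 µM after compound pretreatment; 18-22 h compound pretreatment then 72 h with doxorubicin before readout; 0% = doxorubicin-only wells and 100% = vehicle-treated cells without doxorubicin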
PTPN22 act – activators of human LYP (PTPN22) phosphatase; Q9Y2R2; activation, % at 2 µM; recombinant LYP, DiFMUP fluorescence; 0 = plate median, 100 = signal doubled; hit rate 0.11% among 96,000;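 active means activation at 2 µM above a set limit, the mean plus 5 SD, cut at about 37% in these data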
FAK blocker – FAK (human) kinase inhibition; inhibition, %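 (tested at 7 µM)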; biochemical FAK kinase activity assay; hit rate 0.84% among 97,000; in the data active means inhibition above about 19%;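 further: 0% = DMSO and 100% = reference compound high control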
MRP resist rev – MRP-mediated drug resistance reversal; H69AR cells + 2 uM doxorubicin, CellTiter-Glo, 72 h; hit rate 0.04% among 85,000; differential viability (reversal), % at 10 µM;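 active means viability drop by adding the cancer drug above about 55%, with treated viability meeting a 40% cutoff, limit read from the data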;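 further: viability without doxorubicin minus viability with 2 µM doxorubicin for each compound; larger differential means the compound sensitizes cells more to doxorubicin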
* = called active by the depositor; . = no result shown.

SMILES | LYP inh 2 | PLAP activator | MRP-1 activ | PTPN22 act | FAK blocker | MRP resist rev
c1ccc(CCCNc2ncnc3nc[nH]c23)cc1 | . | 1.9 | -2 | . | . | 3
CC(NC(=O)c1ccc(Br)cc1)c1ccc2c(c1)CCCC2 (stereo not given) | . | . | 5.6* | . | . | .
CCCC(=O)c1ccc(N2CCOCC2)c(F)c1 | 0 | 2.1* | -2 | -1 | -7 | .
CC(C)COC(=O)c1cccc2c1-c1ccccc1/C2=N\O | -3 | . | -5 | 4 | 55* | -20
CCn1nnnc1SCC(=O)Nc1ccc2c(c1)OCO2 | -2 | . | -4 | 2 | 0 | -9
CNc1ncc(Cc2ccccc2)s1 | . | . | -1 | . | . | .
Cc1nnc(SCC(=O)Nc2ccc(N3CCOCC3)cc2)n1-c1ccccc1 | 14 | 0.8 | -3 | -11 | 5 | 1
COc1ccc(NC(=S)N2CCNC(=O)C2CC(=O)Nc2cccc(Cl)c2C)cc1 (stereo not given) | . | . | -3 | . | . | .
CC(/C=N\NC(=O)CN1CCN(S(=O)(=O)c2ccc(C)cc2)CC1)=C\c1ccccc1 | . | . | 5.8* | . | . | .
CN(/N=C/c1ccc(O)cc1O)c1nc(-c2ccccc2)cc(-c2ccccc2)n1 | . | . | -5 | . | . | .
CCOC(=O)c1oc2cc(O)cc(C)c2c(=O)c1-c1cscn1 | -10 | 1.2 | -1 | 10 | 0 | 4
Cc1nc2cc(N3CCN(C)CC3)c(NC(=O)Cc3ccccc3)cc2c(=O)n1Cc1ccccc1 | -3 | 1.9 | -2 | 1 | -4 | .
COc1ccc(OC)c(NC(=O)CSc2nnc(CNC(=O)COc3ccc(Cl)cc3)o2)c1 | 10 | 1.1 | 5.6* | -9 | -1 | 13
COc1ccc2cc(CN(CC3CCCO3)S(=O)(=O)c3ccccc3Cl)c(=O)[nH]c2c1 (stereo not given) | 5 | 2* | -4 | -5 | 0 | 6
COc1ccc(-c2[nH]ncc2Oc2ccccc2OC)c(O)c1 | -5 | 2.5* | -4 | 2 | 0 | -20
C=CCc1ccc(OCCCCN2CC(C)OC(C)C2)c(OC)c1 (stereo not given) | 4 | 2* | -3 | -3 | -1 | 16
O=C(Cn1cc([N+](=O)[O-])cn1)NCc1cc2ccccc2[nH]1 | . | . | -2 | . | . | .
COC1(OC)C(=N/O)/C(=N\O)CCC1O (stereo not given) | -4 | 0.9 | 11* | 3 | -3 | 13
O=C(O)CCN1C(=O)CC(N2C(=O)/C(=C/c3ccc(Cl)cc3)SC2=S)C1=O (stereo not given) | . | . | 8.0* | . | . | .
O=S(=O)(Nc1nc2ccccc2nc1Nc1cccc(S(=O)(=O)N2CCCCC2)c1)c1ccccc1 | . | . | -6 | . | . | .
O=c1[nH]c(C2CCCN(S(=O)(=O)c3ccccc3)C2)nc2c1nnn2Cc1ccccc1 (stereo not given) | 3 | 1.4 | 5.3* | -4 | 1 | 32
O=C(NNC(=O)c1cc(-c2ccccc2)nc2ccccc12)Nc1cccc(Cl)c1 | -17 | 1.9 | 0 | 12 | 2 | .
COc1cccc(/C=N/Nc2nc(Nc3ccccc3)nc(-n3nc(C)cc3C)n2)c1O | 12 | 2.3* | -6 | -12 | 0 | .
COc1cc(/C=N/NC(=O)c2cc(-c3cccn3C)n[nH]2)cc(OC)c1OC | -1 | 1.6 | -2 | 4 | 3 | .
O=C(CN1CCN(S(=O)(=O)c2ccc(Br)cc2)CC1)N/N=C/c1cccnc1 | . | . | -2 | . | . | .
SMILES | LYP inh 2 | PLAP activator | MRP-1 activ | PTPN22 act | FAK blocker | MRP resist rev
O=c1c2ccccc2cnn1Cc1n[nH]c(=S)n1-c1ccccc1Cl | . | . | -2 | . | . | .
CCc1cccc(NC(=O)CN(c2ccc(OC)cc2)S(=O)(=O)c2c(C)n[nH]c2C)c1 | -7 | 2.4* | -2 | 5 | 2 | 4
O=C(COC(=O)c1c(Cl)cccc1Cl)Nc1cc(Cl)ccc1Oc1ccccc1 | . | . | 6.6* | . | . | .
CCn1c(=O)c2cc(C(=O)N3CCN(C(=O)c4ccco4)CC3)sc2c2ccccc21 | . | . | . | . | . | 0
Cc1ccc2c(c1)N(C(=O)c1ccco1)C(C)(C)c1ssc(=S)c1-2 | 8 | 0.9 | 2 | -8 | 1 | 23
COCCCNC(=S)Nc1ccc(CC(=O)O)cc1 | . | . | -2 | . | . | .
Cc1csc(NC(=O)CNS(=O)(=O)c2cccs2)n1 | -5 | 2* | -2 | 3 | -5 | -2
O=C(CC1C(=O)N(c2ccccc2)C(=S)N1c1ccccc1)c1ccc(Br)cc1 (stereo not given) | . | . | 4.7* | . | . | .
Nc1ccc(C(=O)OCC(=O)N2CCc3ccccc3C2)cc1[N+](=O)[O-] | . | . | -1 | . | . | .
Cn1c(-c2c(N)n(CCc3ccccc3)c3nc4ccccc4nc23)nc2ccccc21 | 2 | 2.1* | -2 | -2 | 0 | -15
Cc1cc(-c2ccccc2)nc(Cl)c1C#N | . | . | -4 | . | . | .
CCN1CC(O)=C(c2nc3ccccc3s2)C1=N | 0 | 2.1* | 1 | 1 | 2 | -6
CCCCCOC(=O)Nc1ccc(S(=O)(=O)Nc2cccc([N+](=O)[O-])c2)cc1 | . | . | 0 | . | . | .
N#Cc1c(-c2ccco2)nc(SCC(=O)Nc2ccc(S(N)(=O)=O)cc2)[nH]c1=O | 3 | 0.9 | 3 | -2 | -4 | .
CCc1ccc(S(=O)(=O)NCCc2cn3ccsc3n2)s1 | 7 | 2* | -1 | -7 | -7 | 6
COc1ccc(-c2[nH]ncc2-c2cnn(-c3ccccc3)c2)c(O)c1 | -20 | 2* | 46* | 17 | -1 | .
COc1ccc(OCCCc2c(C)n[nH]c2C)cc1 | 0 | 2.3* | 0 | 2 | -1 | 8
S=c1[nH]c2ccc(Cl)cc2[nH]1 | -3 | . | -2 | 0 | 1 | 10
c1ccc(CNc2ncnc3nc[nH]c23)cc1 | 5 | 2* | 0 | -5 | 5 | -17
C[C@]12C=CC(=O)C=C1CC[C@H]1[C@@H]3C[C@@H](O)[C@](O)(C(=O)CO)[C@@]3(C)C[C@H](O)[C@@]12F | . | . | 5.2* | . | . | .
O=C(NCc1ccccn1)c1cccc(NS(=O)(=O)c2cccc(F)c2)c1 | . | . | -1 | . | . | .
CCOC(=O)c1c(-c2cccc([N+](=O)[O-])c2)csc1NC(=O)C1CC1 | -8 | 0.9 | -2 | 12 | 5 | .
COc1ccccc1NS(=O)(=O)c1cccc(C(=O)N/N=C(\C)c2ccc(-n3ccnc3)cc2)c1 | -6 | 2* | -3 | 3 | 0 | .
Cc1c(N=C2NC(=O)/C(=C/c3cccc([N+](=O)[O-])c3)S2)c(=O)n(-c2ccccc2)n1C | . | . | -2 | . | . | .
O=C(N/N=C/c1cccc([N+](=O)[O-])c1)c1cnccn1 | . | . | -1 | . | . | .
SMILES | LYP inh 2 | PLAP activator | MRP-1 activ | PTPN22 act | FAK blocker | MRP resist rev
CCCc1cc(-c2nc(-c3ccc(Br)cc3)cs2)ccn1 | . | . | 5.0* | . | . | .
C=CCOc1ccc(CNc2ccc(NC(=O)CC(C)C)cc2)cc1OC | . | . | 18* | . | . | .
Cc1ccc(C)c(N2CCN(C(=O)CNS(=O)(=O)c3cccs3)CC2)c1 | -2 | 1.7 | 1 | 2 | -2 | 13
CN(C)c1oc(-c2ccc(OCc3ccccc3)cc2)nc1C#N | 8 | 1.4 | 4.7* | -11 | -1 | 2
c1ccc(N2CCN(c3nc(-c4cccs4)nc4ccccc34)CC2)cc1 | . | . | 7.3* | . | . | .
Cc1nc(/N=C(\N)NC(=O)N2c3ccccc3Sc3ccccc32)nc2ccccc12 | . | . | 6.5* | . | . | .
